PubChem BioAssay AID1645859 (Buhrlage Lab, Dana-Farber Cancer Institute and Novartis …, 2021)
About 95 (0.2%) of roughly 47,000 compounds were called active. No stated cut-off is given here; in the data, active means inhibition above about 30%; inactive means the rest. Only a selection was taken, and actives are over-represented in it overall.

molecular target: Ubiquitin carboxyl-terminal hydrolase isozyme L1 (Homo sapiens) (UniProt P09936); test: blocks human UCHL1 ubiquitin-rhodamine cleavage (AID 1645859); settings: purified UCHL1, Ub-rhodamine cleavage fluorescence; at 20 µM; hits give high values
Sequence (P09936 whole entry, looked up): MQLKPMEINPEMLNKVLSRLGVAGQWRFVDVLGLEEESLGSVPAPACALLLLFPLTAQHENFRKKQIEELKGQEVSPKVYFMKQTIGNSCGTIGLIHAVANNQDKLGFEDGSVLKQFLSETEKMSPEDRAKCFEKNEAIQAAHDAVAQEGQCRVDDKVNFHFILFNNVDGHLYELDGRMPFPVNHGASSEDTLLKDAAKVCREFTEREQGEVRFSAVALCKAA

Row | SMILES | inhibition
1 | CC1(C)Cc2c(c(-c3ccco3)nc3sc4c(SCCCc5ccccc5)ncnc4c23)CO1 | 56.3% (active)
2 | O=C(Cn1cnc(S(=O)(=O)N2CCOCC2)c1)Nc1cccc(Cl)c1 | 2.46% (inactive)
3 | O=C(Nc1nnc(-c2cccc([N+](=O)[O-])c2)o1)C1CCN(S(=O)(=O)c2ccc3c(c2)CCC3)CC1 | 5.08% (inactive)
4 | O=C1CC2(C(=O)N(Cc3cccc(Cl)c3)c3ccccc32)c2cn[nH]c2N1 (configuration not stated) | -5.23% (inactive)
5 | O=C1N[C@H]2OCCC[C@H]2[C@H](c2cccc(CNC(=O)c3ccon3)c2)N1 | 1.68% (inactive)
6 | COc1ccc(NC(=O)CN(C)C(=O)c2ccc3c(c2)nnn3C)cc1 | 2.41% (inactive)
7 | CCc1cnc(N2CCC3(CC2)CC(Oc2cccnc2)C3)nc1 | -4.29% (inactive)
8 | Cc1c(-c2nn3c(-c4ccco4)nnc3s2)cccc1[N+](=O)[O-] | 61.3% (active)
9 | CCc1cnc(N2CC[C@@H]3CN(CC)S(=O)(=O)[C@@H]3CC2)nc1 | 1.62% (inactive)
10 | Cc1ccc(S(=O)(=O)N2CCC(c3nc(C(=O)N(C)C)c(C)o3)CC2)c(C)c1 | -3.64% (inactive)
11 | COc1cccc(CN2CC[C@@H]3CNS(=O)(=O)[C@@H]3CC2)c1 | 5.2% (inactive)
12 | CCOC(=O)C1=C(COc2ccccc2C#N)NC(=O)NC1C (configuration not stated) | -3.02% (inactive)
13 | O=C(NCc1ccc(F)cc1F)c1csc(C(=O)NC2CC2)n1 | -3.4% (inactive)
14 | COc1ccc(C)cc1NC(=O)NC1(c2nc(C)no2)CCCCC1 | -4.28% (inactive)
15 | O=C(CN1C(=O)C2CCCC2=Nc2ccccc21)Nc1ccc(F)cc1F (configuration not stated) | 2.04% (inactive)
16 | Cc1nn(-c2ccc(Cl)cc2)c2c1C(c1cccc(Br)c1)N1C(=N2)N(C)c2c1c(=O)n(C)c(=O)n2C (configuration not stated) | -0.542% (inactive)
17 | Cc1nc(-c2cn(C(C)C)c3ncccc23)sc1C(=O)N1CCCC1 | 1.73% (inactive)
18 | CCCOc1ccnc2c1c(=O)n(CC(=O)NC1CCCC1)c(=O)n2C | -3.9% (inactive)
19 | O=C(c1cn(-c2cc(-c3nc(C4CC4)no3)ccn2)cn1)N1CCCCCC1 | -3.62% (inactive)
20 | Fc1ccccc1Cn1c(COc2ccccc2)nc2ccccc21 | 8.93% (inactive)
21 | O=C(N[C@@H]1CN(Cc2nccs2)[C@@H]2COC[C@@H]21)C1CCC1 | -3.31% (inactive)
22 | Cc1ccc(C)c(CSC2=NCCN2C(=O)c2ccco2)c1 | -0.972% (inactive)

Row | SMILES | inhibition
23 | CCOC(=O)c1noc2ncnc(Nc3ccc4c(c3)OCCO4)c12 | 2.47% (inactive)
24 | COc1cccc(C2NC(=O)c3c(sc4c3CCC(C)C4)N2)c1O (configuration not stated) | -0.199% (inactive)
25 | Cc1cnn(CC2CCCCN2C(=O)Cc2c(C)noc2Cl)c1 (configuration not stated) | 0.232% (inactive)
26 | O=C(Cn1c(=O)n(Cc2cccs2)c(=O)c2cc(Cl)ccc21)NCC1CCCO1 (configuration not stated) | 0.727% (inactive)
27 | Cc1nccn1-c1cccc(C2CCCN(c3ncccn3)C2)n1 (configuration not stated) | -0.888% (inactive)
28 | Cc1ccc(NC(=O)N2CCSc3ccccc32)cc1 | -0.231% (inactive)
29 | CN(C(=O)CC(NC(=O)c1ccccc1)(c1ccccc1)c1ccccc1)c1ccccc1 | 1.79% (inactive)
30 | O=C1NC[C@@H](Cc2ccccc2)NC(=O)C2(C/C=C/COc3ccccc31)CCNCC2 | 2.07% (inactive)
31 | COc1ccc(C2c3cccn3CCN2C(=O)Nc2cccs2)cc1 (configuration not stated) | -66.3% (inactive)
32 | Cc1nnc(-c2c(C)[nH]c(C)c2S(=O)(=O)NCc2ccccc2)o1 | -1.69% (inactive)
33 | O=C1CCCN1c1ccc(S(=O)(=O)N2CCc3ccccc3C2)cc1 | -1.26% (inactive)
34 | COc1ccc(N2C(=O)c3ccccc3NC2c2ccc(OCC(N)=O)cc2)cc1 (configuration not stated) | 3.76% (inactive)
35 | COc1ccc(NC(=O)C2=C(C)Nc3ncnn3C2c2cccc(OCc3ccc(F)cc3)c2)c(OC)c1 (configuration not stated) | 4.6% (inactive)
36 | CCn1c(=O)c2ccccc2n(Cc2nc(-c3ccc(C)cc3)no2)c1=O | -1.69% (inactive)
37 | CC(C)Cc1cc(-c2nn3c(-c4ccccc4Cl)nnc3s2)n[nH]1 | 5.44% (inactive)
38 | CC(C)Cc1ncc(CCCN=C(N)N)[nH]c1=O | -8.33% (inactive)
39 | CSc1ncnc2c1sc1nc(-c3ccccc3)c3c(c12)CC(C)(C)OC3 | 2.83% (inactive)
40 | COCC(=O)N1CCN2C[C@H]1C(=O)NC[C@H]1O[C@@H](CC(=O)N[C@H]3C[C@@H](C2=O)N(Cc2ccc(OC(F)(F)F)cc2)C3)[C@H](O)[C@@H]1O | -6.2% (inactive)
41 | CCCCCCSc1ncnc2c1sc1nc(-c3ccccc3)c3c(c12)CC(C)(C)OC3 | -2.54% (inactive)
42 | Cc1ccc(CN2CN(C3CCN(C(=O)c4ccoc4)CC3)CC2=O)c(C)c1 | -0.0513% (inactive)
43 | Cc1nc(-c2csc(S(=O)(=O)NC3CC3)c2)no1 | -2.36% (inactive)
44 | O=C(c1ccccn1)N1C[C@@H]2C[C@H]1C[C@@H]2NS(=O)(=O)c1ccccc1 | -1.88% (inactive)

Row | SMILES | inhibition
45 | Cc1oc(C2CCN(C(=O)NC3CCCC3)CC2)nc1C(=O)N(C)C | 1.1% (inactive)
46 | Cc1ccc(CNC(=O)c2cc(=O)nc3sc(N4CCCC(C)C4)nn23)cc1 (configuration not stated) | 0.655% (inactive)
47 | COc1ccccc1C1CNCCN1Cc1cnc(N(C)C)nc1 (configuration not stated) | -0.867% (inactive)
48 | c1cc(N2CCCCCC2)ncc1-c1noc(CN2CCCC2)n1 | 0.394% (inactive)
49 | O=C1CN(C(=O)c2ccc(Cl)o2)c2ccccc2N1 | -5.13% (inactive)
50 | Cc1ccc(Cn2cc(-c3noc(-c4ccccn4)n3)nn2)cc1 | -0.677% (inactive)
51 | CN1Cc2ccccc2CC2(CC(Nc3ccc(C(=O)O)cc3)C2)C1=O (configuration not stated) | -3.39% (inactive)
52 | COC(=O)C(C(C)C)N1CCc2c(C)nc3cc(C#N)nn3c21 (configuration not stated) | -5.64% (inactive)
53 | CN(C)S(=O)(=O)N1C[C@H](OCc2ccccn2)[C@H]2OCCC[C@H]21 | -1.03% (inactive)
54 | Cc1ccc(NC(=O)CCc2nc(CSc3nnc(-c4ccco4)o3)no2)cc1C | 1.67% (inactive)
55 | CNC(=O)C1Cc2ccccc2N1S(=O)(=O)c1cccnc1 (configuration not stated) | -8.34% (inactive)
56 | O=C(C1CCC1)N1CCN2C(=O)c3ccccc3[C@H]2C1 | -4.57% (inactive)
57 | COc1ccc(C)cc1NC(=O)c1coc(NC(=O)c2ccco2)n1 | -2.46% (inactive)
58 | O=c1ccc(S(=O)(=O)N2CCCCCC2)cn1Cc1ccccc1 | -3.73% (inactive)
59 | CCCN1CCC(Nc2ncnc3scc(-c4ccccc4)c23)CC1 | -1.59% (inactive)
60 | NS(=O)(=O)c1ccc(CCNc2nccn(-c3ccc4c(c3)OCO4)c2=O)cc1 | -4.71% (inactive)
61 | CC(=O)NCc1nc(-c2ccc3c(c2)nc(C)c(=O)n3C2CCCC2)no1 | -31.3% (inactive)
62 | COc1ccccc1C(=O)NCC(c1ccc2c(c1)CCCN2C)N1CCCC1 (configuration not stated) | -73.4% (inactive)
63 | COc1ccc(CN=C2NS(=O)(=O)C(c3ccc(F)cc3)=C2C)cc1OC | -4.12% (inactive)
64 | Cc1cc(C)c2c(C)c(C(=O)NCc3csc(C)n3)oc2c1 | -0.0316% (inactive)
65 | Cc1cc(/C=C2/C(=N)N3C=CSC3=NC2=O)c(C)n1-c1ccc(F)cc1 | -13% (inactive)
66 | N#Cc1cnc2ccccc2c1N1CCC(C(=O)N2CCCCC2)CC1 | -2% (inactive)

Row | SMILES | inhibition
67 | Cc1nc(N(C)Cc2ccccc2)c2c3c(sc2n1)CCCC3 | -6.54% (inactive)
68 | CC(=O)c1cccc(NC(=O)CCN(c2cc(C)cc(C)c2)S(=O)(=O)c2ccc(Cl)cc2)c1 | 5.56% (inactive)
69 | CC(C)(C)c1ccc(Oc2ccc(NC(=O)c3ccc4c(c3)CCO4)cn2)cc1 | 1.03% (inactive)
70 | Cc1nc(C2CCCN2C(=O)c2ccccn2)nc2c1CCCN2Cc1ccccn1 (configuration not stated) | -7.02% (inactive)
71 | COc1cc(Cl)c(NC(=O)c2cc(-c3ccccn3)n[nH]2)c(OC)c1 | 8.97% (inactive)
72 | CCc1nc(SCC(=O)Nc2cccc(OC)c2)c2c(=O)n(C)c(=O)n(C)c2n1 | -0.222% (inactive)
73 | Cc1c(NC(=O)c2ccc(C(C)(C)C)cc2)c(-n2cnnc2)nn1C | -0.768% (inactive)
74 | Cc1cc(OCc2ccc(Cl)cc2Cl)cc2c1C(=O)CC(C)(C)O2 | 3.56% (inactive)
75 | Cc1cccc(-c2nccnc2C2CCCN(C(=O)c3cnccn3)C2)c1 (configuration not stated) | 5.49% (inactive)
76 | Cc1noc(C2CN(Cc3nccs3)Cc3ccnn3C2)n1 (configuration not stated) | -2.68% (inactive)
77 | Cc1cnn(CC2CCCN2Cc2nc(-c3ccco3)no2)c1 (configuration not stated) | -8.36% (inactive)
78 | COCC(=O)N1CCCC2(COCCN(CCN(C)C)C2)C1 (configuration not stated) | 0.844% (inactive)
79 | O=C1OCC2=C1C(c1ccccc1)CC(=O)N2c1cccc(F)c1 (configuration not stated) | -0.0471% (inactive)
80 | CCOc1ccccc1-c1nc(-c2nnn(Cc3ccccc3)c2C)no1 | 7.54% (inactive)
81 | O=C(NC1CC1)c1cn(-c2cc(-c3nc(C4CC4)no3)ccn2)cn1 | 2.22% (inactive)
82 | Cn1cccc1/C(C#N)=C\c1ccc2c(c1)OCO2 | 12.5% (inactive)
83 | CC(=O)c1ccc(S(=O)(=O)Nc2cccc(-c3nc4cccnc4s3)c2C)cc1 | 0.0973% (inactive)
84 | Oc1cccc2nc3c(O)cccc3nc12 | 28.5% (inactive)
85 | Cc1nc(C2CCN(C(=O)C(C)(C)C)CC2)cc(N2C(=O)OCC2C(C)C)n1 (configuration not stated) | -3.66% (inactive)
86 | c1coc(CNc2nc(Nc3cccc4ccccc34)nc3ccccc23)c1 | 5.02% (inactive)
87 | COCCn1ccc2nc(C)c(C(=O)N3CCN(c4cc(C)ccc4C)CC3)cc2c1=O | 1.94% (inactive)
